# Measurements reported in the supplement of paper PMC8728848.
# The entries come from a sample that favours the strongest signals as a whole.
# Experiments:
# Experiment in all cases: glycan array binding signal (z-score within array); higher = stronger binding
# Settings in all cases: glycan notation: IUPAC condensed, linker removed
# [1] = biological target: Fuc(a1-2)Gal(b1-3)GlcNAc(b1-2)Man(a1-3)[Fuc(a1-2)Gal(b1-3)GlcNAc(b1-2)Man(a1-6)]Man(b1-4)GlcNAc(b1-4)[Fuc(a1-6)]GlcNAc
# In short: (§1)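 Columns mapping to the same glycan were averaged after glycan names were converted to IUPAC-condensed notation. The data come from 3228 arrays in the Consortium for Functional Glycomics database, limited to those with an available protein sequence. Binding is reported as a within-array Z-score averaged across arrays of one protein sequence and across linkers.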
# [2] = biological target: Fuc(a1-2)Gal(b1-3)GlcNAc(b1-3)Gal(b1-4)Glc
# In short: as §1
# [3] = biological target: Fuc(a1-2)Gal(b1-4)GlcNAc(b1-2)Man(a1-3)[Fuc(a1-2)Gal(b1-4)GlcNAc(b1-2)Man(a1-6)]Man(b1-4)GlcNAc(b1-4)[Fuc(a1-6)]GlcNAc
# In short: as §1
# [4] = biological target: Fuc(a1-2)Gal(b1-4)[Fuc(a1-3)]GlcNAc(b1-3)Gal(b1-4)[Fuc(a1-3)]GlcNAc(b1-3)Gal(b1-4)[Fuc(a1-3)]GlcNAc
# In short: as §1
# [5] = biological target: Fuc(a1-2)[Gal(a1-3)]Gal(b1-3)GlcNAc(b1-2)Man(a1-3)[Fuc(a1-2)[Gal(a1-3)]Gal(b1-3)GlcNAc(b1-2)Man(a1-6)]Man(b1-4)GlcNAc(b1-4)[Fuc(a1-6)]GlcNAc
# In short: as §1
# [6] = biological target: Fuc(a1-2)[Gal(a1-3)]Gal(b1-4)GlcNAc
# In short: as §1
# [7] = biological target: Fuc(a1-2)[Gal(a1-3)]Gal(b1-4)GlcNAc(b1-3)[Fuc(a1-2)[Gal(a1-3)]Gal(b1-4)GlcNAc(b1-6)]GalNAc
# In short: as §1
# [8] = biological target: Fuc(a1-2)[Gal(a1-3)]Gal(b1-4)GlcNAc(b1-6)GalNAc
# In short: as §1
# [9] = biological target: Fuc(a1-2)[GalNAc(a1-3)]Gal(b1-3)GalNAc(b1-3)Gal(a1-4)Gal(b1-4)Glc
# In short: as §1
# [10] = biological target: Fuc(a1-2)[GalNAc(a1-3)]Gal(b1-4)GlcNAc(b1-3)GalNAc
# In short: as §1
# [11] = biological target: Fuc(a1-3)[Gal(b1-4)]GlcNAc(b1-3)Gal(b1-4)[Fuc(a1-3)]GlcNAc(b1-3)Gal(b1-4)[Fuc(a1-3)]GlcNAc
# In short: as §1
# [12] = biological target: Fuc(a1-3)[Gal3S(b1-4)]GlcNAc6S
# In short: as §1
# Fuc(b1-3)GlcNAc = biological target: Fuc(b1-3)GlcNAc
# In short: as §1
# [13] = biological target: Gal(a1-3)Gal(b1-3)GlcNAc(b1-2)Man
# In short: as §1
# [14] = biological target: Gal(a1-3)Gal(b1-3)GlcNAc(b1-2)Man(a1-3)[Gal(a1-3)Gal(b1-3)GlcNAc(b1-2)Man(a1-6)]Man(b1-4)GlcNAc(b1-4)GlcNAc
# In short: as §1
# Gal(b1-3)GlcNAc(b1-2)Man = biological target: Gal(b1-3)GlcNAc(b1-2)Man
# In short: as §1
# [15] = biological target: Gal(b1-3)GlcNAc(b1-2)[Gal(b1-3)GlcNAc(b1-6)]Man(a1-6)[Gal(b1-3)GlcNAc(b1-2)Man(a1-3)]Man(b1-4)GlcNAc(b1-4)GlcNAc
# In short: as §1
# [16] = biological target: Gal(b1-3)GlcNAc(b1-3)Gal(b1-4)[Fuc(a1-3)]GlcNAc
# In short: as §1
# [17] = biological target: Gal(b1-3)GlcNAc(b1-3)GalNAc
# In short: as §1
# Gal(b1-4)GlcNAc(b1-2)Man = biological target: Gal(b1-4)GlcNAc(b1-2)Man
# In short: as §1
# [18] = biological target: Gal(b1-4)GlcNAc(b1-2)Man(a1-3)[Gal(b1-4)GlcNAc(b1-2)Man(a1-6)][GlcNAc(b1-4)]Man(b1-4)GlcNAc(b1-4)[Fuc(a1-6)]GlcNAc
# In short: as §1
# [19] = biological target: Gal(b1-4)GlcNAc(b1-2)[Gal(b1-4)GlcNAc(b1-6)]Man(a1-6)[GlcNAc(b1-4)][Gal(b1-4)GlcNAc(b1-2)Man(a1-3)]Man(b1-4)GlcNAc(b1-4)GlcNAc
# In short: as §1
# [20] = biological target: Gal(b1-4)GlcNAc(b1-3)Gal(b1-4)Glc
# In short: as §1
# [21] = biological target: Gal(b1-4)GlcNAc(b1-3)Gal(b1-4)GlcNAc(b1-2)[Gal(b1-4)GlcNAc(b1-3)Gal(b1-4)GlcNAc(b1-6)]Man(a1-6)[Gal(b1-4)GlcNAc(b1-3)Gal(b1-4)GlcNAc(b1-2)Man(a1-3)]Man(b1-4)GlcNAc(b1-4)GlcNAc
# In short: as §1
# [22] = biological target: Gal(b1-4)GlcNAc(b1-3)Gal(b1-4)GlcNAc(b1-3)Gal(b1-4)GlcNAc(b1-2)Man(a1-3)[Gal(b1-4)GlcNAc(b1-3)Gal(b1-4)GlcNAc(b1-3)Gal(b1-4)GlcNAc(b1-2)Man(a1-6)]Man(b1-4)GlcNAc(b1-4)[Fuc(a1-6)]GlcNAc
# In short: as §1
# [23] = biological target: Gal(b1-4)GlcNAc(b1-3)Gal(b1-4)GlcNAc(b1-3)Gal(b1-4)GlcNAc(b1-3)Gal(b1-4)GlcNAc(b1-2)[Gal(b1-4)GlcNAc(b1-3)Gal(b1-4)GlcNAc(b1-3)Gal(b1-4)GlcNAc(b1-3)Gal(b1-4)GlcNAc(b1-6)]Man(a1-6)[Gal(b1-4)GlcNAc(b1-3)Gal(b1-4)GlcNAc(b1-3)Gal(b1-4)GlcNAc(b1-3)Gal(b1-4)GlcNAc(b1-2)Man(a1-3)]Man(b1-4)GlcNAc(b1-4)[Fuc(a1-6)]GlcNAc
# In short: as §1
# [24] = biological target: Gal(b1-4)GlcNAc(b1-3)Gal(b1-4)GlcNAc(b1-3)Gal(b1-4)GlcNAc(b1-3)Gal(b1-4)GlcNAc(b1-3)Gal(b1-4)GlcNAc(b1-2)Man(a1-3)[Gal(b1-4)GlcNAc(b1-3)Gal(b1-4)GlcNAc(b1-3)Gal(b1-4)GlcNAc(b1-3)Gal(b1-4)GlcNAc(b1-3)Gal(b1-4)GlcNAc(b1-2)Man(a1-6)]Man(b1-4)GlcNAc(b1-4)[Fuc(a1-6)]GlcNAc
# In short: as §1
binder,measurement,setting,value
Aap lectin (Staphylococcus epidermidis) (protein) VNLNYSSPFMSLLSMPADSSSNNTKNTIDIPPTTVKGRDNYDFYGRVDIESNPTDLNATNLTRYNYGQPPGTTTAGAVQFKNQVSFDKDFDFNIRVANNRQSNTTGADGWGFMFSKKDGDDFLKNGGILREKGTPSAAGFRIDTGYYNNDPLDKIQKQAGQGYRGYGTFVKNDSQGNTSKVGSGTPSTDFLNYADNTTNDLDGKFHGQKLNNVNLKYNASNQTFTATYAGKTWTATLSELGLSPTDSYNFLVTSS,glycan array binding signal (z-score),[1],2.87
same,glycan array binding signal (z-score),[2],-0.68
same,glycan array binding signal (z-score),[3],-0.829
same,glycan array binding signal (z-score),[4],-0.534
same,glycan array binding signal (z-score),[5],3.02
same,glycan array binding signal (z-score),[6],3.04
same,glycan array binding signal (z-score),[7],2.98
same,glycan array binding signal (z-score),[8],-0.267
same,glycan array binding signal (z-score),[9],-0.573
same,glycan array binding signal (z-score),[10],0.8
same,glycan array binding signal (z-score),[11],0.476
same,glycan array binding signal (z-score),[12],-0.816
same,glycan array binding signal (z-score),Fuc(b1-3)GlcNAc,0.487
same,glycan array binding signal (z-score),[13],2.18
same,glycan array binding signal (z-score),[14],2.88
same,glycan array binding signal (z-score),Gal(b1-3)GlcNAc(b1-2)Man,3.17
same,glycan array binding signal (z-score),[15],-0.728
same,glycan array binding signal (z-score),[16],-0.351
same,glycan array binding signal (z-score),[17],0.183
same,glycan array binding signal (z-score),Gal(b1-4)GlcNAc(b1-2)Man,3
same,glycan array binding signal (z-score),[18],0.361
same,glycan array binding signal (z-score),[19],-0.475
same,glycan array binding signal (z-score),[20],0.463
same,glycan array binding signal (z-score),[21],-0.781
same,glycan array binding signal (z-score),[22],2.92
same,glycan array binding signal (z-score),[23],0.345
same,glycan array binding signal (z-score),[24],0.727
